Results from PubChem BioAssay (NCI).
Compounds without any hit were thinned out: in the full panel of roughly 79,000, 15% have a hit. Cut-off read from the data, not from the text of the source: active = growth inhibition above about 70%; inactive = the rest.

How the values were obtained:
[1] = NCI Yeast Anticancer Drug Screen. Data for the rad50 strain (AID 155);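 note: 0% = growth of vehicle-only cultures of the same strain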; settings: S. cerevisiae rad50 strain growth inhibition; at 50.0 µM; stronger effect = higher value
How it was run: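 Compounds were tested on a yeast strain with an engineered DNA damage repair alteration; the reported value is growth inhibition normalised to vehicle treatment.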

[2] = NCI Yeast Anticancer Drug Screen. Data for the mec2-1 strain (AID 157); settings: S. cerevisiae mec2-1 strain, at 50.0 µM, stronger effect = higher value
How it was run: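 Test agents were screened against the mec2-1 yeast strain, with defined DNA repair or cell cycle alteration. Growth was scored as inhibition against vehicle-only controls.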

[3] = NCI Yeast Anticancer Drug Screen. Data for the sgs1 mgt1 strain (AID 161);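 note: 0% = growth of cultures given vehicle only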; settings: S. cerevisiae sgs1 mgt1 strain, at 50.0 µM, stronger effect = higher value
How it was run: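 Mutant yeast exposed to compound; growth scored against vehicle-only wells.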

[4] = NCI Yeast Anticancer Drug Screen. Data for the cln2 rad14 strain (AID 165);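 note: 0% = growth equal to vehicle treated cultures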; settings: S. cerevisiae cln2 rad14 strain, at 50.0 µM, stronger effect = higher value
How it was run: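 Growth of compound-exposed yeast (cln2 rad14 genotype) measured and expressed as inhibition relative to vehicle.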

[5] = NCI Yeast Anticancer Drug Screen. Data for the bub3 strain (AID 167); settings: S. cerevisiae bub3 mutant strain, at 50.0 µM, stronger effect = higher value
How it was run: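 Growth of a checkpoint-deficient yeast mutant is measured after compound exposure. Values represent inhibition relative to vehicle.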

[6] = NCI Yeast Anticancer Drug Screen. Data for the mlh1 rad18 strain (AID 175); settings: S. cerevisiae mlh1 rad18 strain growth inhibition; at 50.0 µM; stronger effect = higher value
How it was run: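 In this whole-cell yeast screen, a strain with altered DNA damage repair is challenged with compound, and its growth is measured against matched vehicle-treated controls.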

Measured: growth inhibition

O=C(O)CC(NC(=O)CP(=O)(O)O)C(=O)O (stereo not given)
inactive: [1] -9.4% | [2] -21.9% | [3] -10.6% | [4] 2% | [5] -8.5% | [6] -13.1%

Cc1ccc(S(=O)(=O)/N=C2\CCN(S(=O)(=O)c3ccccc3)N2S(=O)(=O)c2ccc(C)cc2)cc1
inactive: [1] 17.6% | [2] 15.5% | [3] 14.3% | [4] 9.85% | [5] 11.8% | [6] 46.5%

CCOCC1OCCCO1
inactive: [1] -13.5% | [2] 12.4% | [3] 1.6% | [4] -9.85% | [5] -10% | [6] 7.15%

COC/C(=N/Nc1ccc([N+](=O)[O-])cc1[N+](=O)[O-])C(C)(C)C
inactive: [1] -2.8% | [2] 16.4% | [3] 8.6% | [4] -26.3% | [5] -20.9% | [6] -16.8%

COc1cccc(N=N/C(=N/NC(=O)c2cc(Cl)ccc2O)c2ccc(N(CCC#N)CCC#N)cc2C)c1
inactive: [1] -18.9% | [2] -16.8% | [3] -18.9% | [4] -18.6% | [5] -17.9% | [6] -47.6%

CSCCC(NCCC#N)C(=O)O (stereo not given)
inactive: [1] -7.05% | [2] 19.4% | [3] 8.45% | [4] -12.9% | [5] -27.9% | [6] 2.85%

Cc1ccc(-c2cc(=O)c3cc(C)c(C)c(C#N)c3o2)cc1
inactive: [1] -10.2% | [2] -5.75% | [3] -13.8% | [4] -1.7% | [5] -22.4% | [6] 6.45%

O=C(Nc1ccn(CCI)c(=O)n1)c1ccccc1
inactive: [1] -20.8% | [2] -37.4% | [3] 10.1% | [4] 14.4% | [5] 15.2% | [6] 26.1%

Cc1ccc(S(=O)(=O)N/N=C/c2ccsc2)cc1
inactive: [1] 20.6% | [2] 13.3% | [3] 27.9% | [4] 18.8% | [5] 23% | [6] 33%

CC(Br)C(=O)Nc1ccc(C(=O)O)c(O)c1 (stereo not given)
inactive: [1] 3.85% | [2] -32.8% | [3] -18.8% | [4] 20.9% | [5] -7.5% | [6] 2.95%

CC1(C)O[C@@H]2[C@@H](COC(=O)c3ccccc3)C[C@@H](C#N)[C@@H]2O1
inactive: [1] 4.05% | [2] -0.85% | [3] -25.6% | [4] 24.9% | [5] 38.9% | [6] -11.2%

CC(C)(C)C(=O)NO
inactive: [1] -12.6% | [2] -12.1% | [3] -13.6% | [4] 6.8% | [5] 4.5% | [6] -0.3%

CC(=O)Nc1nc(Cl)c2ncn(C3OC(COC(=O)c4ccccc4)CC3OC(=O)c3ccccc3)c2n1 (stereo not given)
inactive: [1] 10.2% | [2] 3.1% | [3] -8.8% | [4] 2.6% | [5] 10.6% | [6] 4.5%

CSc1c(C(=O)Nc2ccc(C)cc2)c(N)nn1-c1ccccc1
inactive: [1] 20.8% | [2] -12.3% | [3] 20.4% | [4] 12.8% | [5] 4.35% | [6] 2.7%

CCCCC(C(=O)OCC)C(=O)OCC
inactive: [1] 5.9% | [2] 4.45% | [3] -6.35% | [4] -53% | [5] -2.75% | [6] -3.2%

CC(=O)OCC1OC(n2cnc3c(Cl)nc(Cl)nc32)CC1OC(C)=O (stereo not given)
inactive: [1] 37.3% | [2] 20.9% | [3] 24.4% | [4] 30.4% | [5] 5.2% | [6] 34.9%

CC(=O)Nc1cc2c(cc1C=O)OCO2
inactive: [1] 19.6% | [2] 9.7% | [3] -0.6% | [4] -32.3% | [5] -2.5% | [6] 11.3%

O=C(NCc1ccncc1)Nc1ccc(Cc2ccc(NC(=O)NCc3ccncc3)cc2)cc1
inactive: [1] -8.05% | [2] -19.1% | [3] 0.2% | [4] 15.3% | [5] 3.5% | [6] 4.25%

CN(C)CCNc1ccc2ncn3c4ccccc4c(=O)c1c23
inactive: [1] 13.4% | [2] -0.35% | [3] -4.95% | [4] 27.1% | [5] -0.1% | [6] 46.5%

Cc1cc(C)nc(NC(=O)COc2ccc(Cl)cc2)c1
inactive: [1] -15.7% | [2] 5.95% | [3] -20.8% | [4] -39.7% | [5] -37.5% | [6] -14.8%

O=C(O)/C(=N\O)c1cnnn1-c1ccccc1
inactive: [1] -5.95% | [2] 11.9% | [3] -8.45% | [4] 3.35% | [5] -17.6% | [6] -25.9%

O=[N+]([O-])C1(CO)COC2(OC1)c1ccccc1-c1ccccc12
inactive: [1] 0.5% | [2] -7.2% | [3] -21.6% | [4] 11.8% | [5] -26.8% | [6] -0.25%

CN1C=C([N+](=O)[O-])C(N2CCOCC2)C1N1CCOCC1 (stereo not given)
inactive: [1] 3.1% | [2] 0.65% | [3] -3.5% | [4] 3.1% | [5] -26.6% | [6] 20.9%

CN1C=CCC(C=O)C1 (stereo not given)
inactive: [1] -13.5% | [2] -4.5% | [3] 0.05% | [4] -3.7% | [5] 1.65% | [6] -7.2%

NC1(C(=O)O)CCCC1C(=O)O (stereo not given)
inactive: [1] -8.7% | [2] -26.6% | [3] -23.1% | [4] 15.9% | [5] -6.3% | [6] -2.75%

CN1C(=O)c2ccccc2Cc2c(Cl)ncnc21
inactive: [1] -0.5% | [2] 26.4% | [3] 11.2% | [4] -1.45% | [5] 28.6% | [6] 2.1%

CCC1(CC)C(=O)N(C(=O)c2ccc(Cl)cc2)N(C(=O)c2ccccc2Cl)C1=O
inactive: [1] 22.3% | [2] 23.8% | [3] 5.8% | [4] 41.8% | [5] 49.2% | [6] -53.5%

CN(C)c1ccc(N=Nc2cccc3ncccc23)cc1
inactive: [1] 2.1% | [2] 26.6% | [3] 67.5% | [4] 31.1% | [5] 65.5% | [6] 66%

CCc1c(CN)c(CC)c(CNC2=NCCN2)c(CC)c1CNC1=NCCN1
inactive: [1] 13.6% | [2] 3.45% | [3] 12.2% | [4] 10.9% | [5] 12.8% | [6] 15.2%

CCCCCCCCCCCC(=O)O (tested in a mixture with another compound)
inactive: [1] -15.7% | [2] 7.5% | [3] -41.6% | [4] -39.9% | [5] -32.6% | [6] -13.5%

COC(=O)c1cn[nH]c1CC(N)=O
inactive: [1] 35.9% | [2] 11.5% | [3] 25.1% | [4] -17.1% | [5] 12.3% | [6] 19.9%

COC(=O)CCC(CCc1ccccc1)(C(C)=O)C(C)=O
inactive: [1] -2.4% | [2] -13.1% | [3] -16.5% | [4] -4.05% | [5] 19.3% | [6] 7.7%

CCOC(=O)c1nc(SC)sc1NC(=O)c1ccccc1[N+](=O)[O-]
inactive: [1] 21.2% | [2] -4.6% | [3] -8.75% | [4] 11.6% | [5] 3% | [6] -2.65%

CC1C(NNC(N)=O)Oc2cc3c(cc2C1c1ccccc1O)OCO3 (stereo not given)
inactive: [1] -5.7% | [2] -25.4% | [3] 11.8% | [4] 10.2% | [5] -11.1% | [6] -4.75%

Clc1ccc(CSCSCc2ccc(Cl)cc2)cc1
inactive: [1] 5.95% | [2] -15.3% | [3] 10.8% | [4] -40.9% | [5] 19.6% | [6] 4.3%

Nc1nc2nc[n-]c2c(=O)[nH]1.[NH2-].[NH2-].[NH2-].[NH2-].[NH2-].[Ru+6]
inactive: [1] 20.6% | [2] 4.55% | [3] 4.9% | [4] 2.5% | [5] -5.8% | [6] -4.9%

COc1ccc2c(CCNC(C)=O)c(C(C)=O)[nH]c2c1
inactive: [1] -9.65% | [2] -3.25% | [3] 12.4% | [4] 15.5% | [5] -12.3% | [6] 36.1%

Clc1ccc(N=CNc2ccc(Cl)cc2)cc1
inactive: [1] -10.2% | [2] -2.85% | [3] -6.55% | [4] -14.2% | [5] 43.2% | [6] -2.35%

CN(CN(C)/N=C/c1cccc([N+](=O)[O-])c1)/N=C\c1cccc([N+](=O)[O-])c1
inactive: [1] -0.05% | [2] -11.6% | [3] -2.9% | [4] -40.9% | [5] 4.95% | [6] -14.3%

O=C(O)C/C(=C\c1ccccc1)C(=O)O
inactive: [1] -3.15% | [2] -25.9% | [3] -17.4% | [4] 4% | [5] -24.2% | [6] -30.9%
